What all share (test): DAPPL (digital affinity profiling via proximity ligation, sequencing); 10 mM Tris-HCl pH 7.5, 50 mM NaCl, 1 mM DTT, 4% glycerol, room temperature, 30 min; GST-TFs on glutathione beads, 16-mer random dsDNA library, 0.1% formaldehyde crosslink after washing; high values mean tight binding
Experiment [1] deals with T1, FEV (Homo sapiens, UniProt Q99581 1-238).
T1 sequence: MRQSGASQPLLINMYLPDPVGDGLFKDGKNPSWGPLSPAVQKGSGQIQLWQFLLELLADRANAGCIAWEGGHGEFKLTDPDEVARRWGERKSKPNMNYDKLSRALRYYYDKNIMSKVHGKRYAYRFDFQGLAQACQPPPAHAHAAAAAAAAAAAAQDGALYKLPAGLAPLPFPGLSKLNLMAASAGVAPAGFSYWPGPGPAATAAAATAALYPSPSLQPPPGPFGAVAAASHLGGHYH
The following applies: protein: recombinant; tags: N-terminal GST; dsDNA, one strand shown. The method, boiled down:
(§1)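 Beads coated with glutathione captured GST-fused human transcription factors that had been expressed in yeast, and the factors were then given DNA barcodes and pooled with a tag-only sample. The pools were incubated with 200 nmole of a random double-stranded 16-mer DNA library in Tris/NaCl/DTT/glycerol buffer for 30 min at room temperature, washed, crosslinked with 0.1% formaldehyde and proximity-ligated with BsaI/T4 ligase at 37 °C for 1 h. PCR amplification and Illumina NextSeq500 sequencing came last. Binding signal is each hexamer's read frequency for a factor divided by its frequency for the tag-only sample.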

The target of experiment [2] is ETV5 (Homo sapiens, UniProt P41161 1-510). The conditions noted are these: protein: recombinant; tags: N-terminal GST; dsDNA, one strand shown. The method, boiled down:
as §1

Experiment [3] addresses HSF1 (Homo sapiens, UniProt Q00613 1-529). The conditions noted are these: protein: recombinant; tags: N-terminal GST; chain copies: 3; dsDNA, one strand shown. The method, boiled down:
as §1

Experiment [4] has as its target T2, SPIC (Homo sapiens, UniProt Q8N5J4 1-248).
T2 sequence: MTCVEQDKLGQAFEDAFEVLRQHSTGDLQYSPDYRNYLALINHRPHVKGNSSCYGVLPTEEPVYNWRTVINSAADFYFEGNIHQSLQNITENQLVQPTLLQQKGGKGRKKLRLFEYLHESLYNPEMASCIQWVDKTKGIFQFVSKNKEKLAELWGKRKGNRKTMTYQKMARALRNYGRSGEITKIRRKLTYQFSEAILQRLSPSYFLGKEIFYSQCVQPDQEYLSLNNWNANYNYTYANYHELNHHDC
The conditions noted are these: protein: recombinant; tags: N-terminal GST; dsDNA, one strand shown. The method, boiled down: as §1

For experiment [5], the target named is ELF4 (Homo sapiens, UniProt Q99607 1-663). The conditions noted are these: protein: recombinant; tags: N-terminal GST; dsDNA, one strand shown. The method, boiled down:
as §1

Experiment [6] concerns the target T3, ELK4 (Homo sapiens, UniProt P28324-2 1-405).
T3 sequence: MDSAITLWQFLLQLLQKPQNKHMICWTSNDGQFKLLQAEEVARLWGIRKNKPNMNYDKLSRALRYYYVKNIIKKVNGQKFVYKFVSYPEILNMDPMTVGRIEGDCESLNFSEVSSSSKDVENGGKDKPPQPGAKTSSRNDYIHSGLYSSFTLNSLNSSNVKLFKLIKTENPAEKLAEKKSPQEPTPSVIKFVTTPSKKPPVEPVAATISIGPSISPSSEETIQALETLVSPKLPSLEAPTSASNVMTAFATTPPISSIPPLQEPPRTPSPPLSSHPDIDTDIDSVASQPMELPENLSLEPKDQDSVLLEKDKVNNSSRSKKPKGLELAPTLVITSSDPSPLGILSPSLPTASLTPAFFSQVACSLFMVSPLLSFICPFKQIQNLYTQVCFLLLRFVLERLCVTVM
The conditions noted are these: protein: recombinant; tags: N-terminal GST; dsDNA, one strand shown. The method, boiled down:
as §1

In experiment [7] the target is T4, ETV2 (Homo sapiens, UniProt O00321 1-342).
T4 sequence: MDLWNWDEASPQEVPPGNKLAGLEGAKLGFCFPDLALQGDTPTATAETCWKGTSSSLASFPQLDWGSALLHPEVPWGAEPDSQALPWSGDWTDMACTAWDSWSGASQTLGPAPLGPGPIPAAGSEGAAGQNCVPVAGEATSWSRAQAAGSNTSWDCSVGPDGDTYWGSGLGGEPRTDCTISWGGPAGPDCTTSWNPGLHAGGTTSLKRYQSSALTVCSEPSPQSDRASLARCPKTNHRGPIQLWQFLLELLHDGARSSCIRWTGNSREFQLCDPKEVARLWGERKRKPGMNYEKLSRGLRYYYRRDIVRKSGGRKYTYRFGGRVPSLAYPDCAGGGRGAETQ
The conditions noted are these: protein: recombinant; tags: N-terminal GST; dsDNA, one strand shown. The method, boiled down: as §1

Experiment [8] addresses T5, ELF3 (Homo sapiens, UniProt P78545 1-371).
T5 sequence: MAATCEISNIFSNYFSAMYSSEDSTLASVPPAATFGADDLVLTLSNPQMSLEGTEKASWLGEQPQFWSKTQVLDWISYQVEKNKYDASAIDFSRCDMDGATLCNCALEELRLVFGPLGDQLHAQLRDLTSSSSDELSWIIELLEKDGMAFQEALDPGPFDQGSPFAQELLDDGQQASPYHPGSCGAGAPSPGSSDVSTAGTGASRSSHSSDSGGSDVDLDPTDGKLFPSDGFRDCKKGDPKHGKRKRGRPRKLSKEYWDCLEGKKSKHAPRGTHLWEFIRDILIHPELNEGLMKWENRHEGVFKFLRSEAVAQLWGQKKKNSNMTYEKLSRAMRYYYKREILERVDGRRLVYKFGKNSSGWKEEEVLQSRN
The conditions noted are these: protein: recombinant; tags: N-terminal GST; dsDNA, one strand shown. The method, boiled down:
as §1

In experiment [9] the target is CRX (Homo sapiens, UniProt O43186 1-299). The conditions noted are these: protein: recombinant; tags: N-terminal GST; dsDNA, one strand shown. The method, boiled down: as §1
In experiment [10] the target is ETV1 (Homo sapiens, UniProt P50549 1-477). The conditions noted are these: protein: recombinant; tags: N-terminal GST; dsDNA, one strand shown. The method, boiled down: as §1
Experiment [11] has as its target T6, ERF (Homo sapiens, UniProt P50548 1-548).
T6 sequence: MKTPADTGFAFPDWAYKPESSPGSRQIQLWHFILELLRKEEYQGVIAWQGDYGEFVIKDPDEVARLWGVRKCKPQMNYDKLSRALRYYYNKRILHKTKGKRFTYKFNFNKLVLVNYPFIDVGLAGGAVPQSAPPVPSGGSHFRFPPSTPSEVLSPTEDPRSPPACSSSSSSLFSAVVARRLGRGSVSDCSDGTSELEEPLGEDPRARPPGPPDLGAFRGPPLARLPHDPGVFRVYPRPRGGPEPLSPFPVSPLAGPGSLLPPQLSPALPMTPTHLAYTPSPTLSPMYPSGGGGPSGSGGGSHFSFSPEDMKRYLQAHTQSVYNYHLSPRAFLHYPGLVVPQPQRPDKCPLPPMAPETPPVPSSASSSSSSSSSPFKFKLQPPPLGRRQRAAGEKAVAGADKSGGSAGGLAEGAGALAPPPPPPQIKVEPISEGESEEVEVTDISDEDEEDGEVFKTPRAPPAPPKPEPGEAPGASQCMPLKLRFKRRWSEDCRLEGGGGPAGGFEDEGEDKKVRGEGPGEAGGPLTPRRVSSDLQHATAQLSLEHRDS
The conditions noted are these: protein: recombinant; tags: N-terminal GST; dsDNA, one strand shown. The method, boiled down: as §1

The target in experiment [12] is T7, ETV3L (Homo sapiens, UniProt Q6ZN32 1-361).
T7 sequence: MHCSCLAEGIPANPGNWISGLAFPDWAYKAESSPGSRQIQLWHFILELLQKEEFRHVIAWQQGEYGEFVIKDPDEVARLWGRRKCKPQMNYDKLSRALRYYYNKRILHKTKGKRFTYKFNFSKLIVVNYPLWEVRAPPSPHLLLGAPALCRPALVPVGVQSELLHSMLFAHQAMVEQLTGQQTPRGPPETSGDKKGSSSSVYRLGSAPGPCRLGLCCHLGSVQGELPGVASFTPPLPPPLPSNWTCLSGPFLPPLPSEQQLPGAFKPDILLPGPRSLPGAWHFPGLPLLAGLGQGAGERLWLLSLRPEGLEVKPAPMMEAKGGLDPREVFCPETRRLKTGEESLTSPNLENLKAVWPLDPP
The conditions noted are these: protein: recombinant; tags: N-terminal GST; dsDNA, one strand shown. The method, boiled down:
as §1

The target of experiment [13] is T8, ETS2 (Homo sapiens, UniProt P15036 1-469).
T8 sequence: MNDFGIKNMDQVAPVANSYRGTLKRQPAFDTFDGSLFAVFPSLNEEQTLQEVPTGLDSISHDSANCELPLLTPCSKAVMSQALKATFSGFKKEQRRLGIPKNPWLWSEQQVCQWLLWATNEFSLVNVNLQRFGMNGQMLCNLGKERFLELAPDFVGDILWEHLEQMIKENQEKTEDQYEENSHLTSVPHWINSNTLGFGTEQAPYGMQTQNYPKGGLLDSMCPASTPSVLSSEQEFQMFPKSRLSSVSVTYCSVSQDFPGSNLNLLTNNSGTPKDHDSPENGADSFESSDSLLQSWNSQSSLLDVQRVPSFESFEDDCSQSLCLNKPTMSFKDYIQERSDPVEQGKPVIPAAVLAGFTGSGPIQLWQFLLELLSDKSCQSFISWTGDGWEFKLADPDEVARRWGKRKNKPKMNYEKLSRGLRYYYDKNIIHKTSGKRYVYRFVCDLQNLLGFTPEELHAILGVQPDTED
The conditions noted are these: protein: recombinant; tags: N-terminal GST; dsDNA, one strand shown. The method, boiled down:
as §1

Experiment [14] deals with T9, SPDEF (Homo sapiens, UniProt O95238 1-335).
T9 sequence: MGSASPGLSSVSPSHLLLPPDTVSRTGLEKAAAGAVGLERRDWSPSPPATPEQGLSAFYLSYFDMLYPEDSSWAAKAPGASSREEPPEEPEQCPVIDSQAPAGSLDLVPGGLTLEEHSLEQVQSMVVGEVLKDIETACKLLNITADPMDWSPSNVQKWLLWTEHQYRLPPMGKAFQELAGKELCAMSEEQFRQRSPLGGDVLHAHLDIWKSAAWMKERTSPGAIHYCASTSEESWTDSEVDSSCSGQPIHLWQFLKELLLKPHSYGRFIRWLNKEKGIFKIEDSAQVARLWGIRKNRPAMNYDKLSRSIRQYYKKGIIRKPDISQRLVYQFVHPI
The following applies: protein: recombinant; tags: N-terminal GST; dsDNA, one strand shown. The method, boiled down: as §1

Experiment [15] addresses T10, ETV7 (Homo sapiens, UniProt Q9Y603 1-341).
T10 sequence: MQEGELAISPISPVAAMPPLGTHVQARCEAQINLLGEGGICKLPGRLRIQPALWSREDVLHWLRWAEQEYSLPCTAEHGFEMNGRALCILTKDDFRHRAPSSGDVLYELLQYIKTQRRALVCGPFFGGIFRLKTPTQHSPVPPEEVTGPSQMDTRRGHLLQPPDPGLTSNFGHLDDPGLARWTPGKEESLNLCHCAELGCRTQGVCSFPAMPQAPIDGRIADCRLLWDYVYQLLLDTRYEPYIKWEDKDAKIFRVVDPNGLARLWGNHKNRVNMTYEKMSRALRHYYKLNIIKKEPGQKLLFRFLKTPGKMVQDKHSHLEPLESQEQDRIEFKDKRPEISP
The following applies: protein: recombinant; tags: N-terminal GST; dsDNA, one strand shown. The method, boiled down: as §1

Experiment [16] concerns the target T11, ELF5 (Homo sapiens, UniProt Q9UKW6-2 1-255).
T11 sequence: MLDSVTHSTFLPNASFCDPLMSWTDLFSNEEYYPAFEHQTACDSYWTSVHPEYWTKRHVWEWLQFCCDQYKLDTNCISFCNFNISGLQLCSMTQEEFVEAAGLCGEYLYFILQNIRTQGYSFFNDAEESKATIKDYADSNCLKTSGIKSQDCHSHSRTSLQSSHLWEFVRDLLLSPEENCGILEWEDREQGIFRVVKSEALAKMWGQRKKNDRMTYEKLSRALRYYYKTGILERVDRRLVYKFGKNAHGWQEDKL
The conditions noted are these: protein: recombinant; tags: N-terminal GST; dsDNA, one strand shown. The method, boiled down: as §1

Experiment [17] has as its target T12, ETV3 (Homo sapiens, UniProt P41162-2 1-143).
T12 sequence: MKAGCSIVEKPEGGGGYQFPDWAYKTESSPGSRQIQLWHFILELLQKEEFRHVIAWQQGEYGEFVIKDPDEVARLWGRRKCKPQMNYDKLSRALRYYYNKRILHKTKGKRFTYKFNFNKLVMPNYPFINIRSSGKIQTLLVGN
The following applies: protein: recombinant; tags: N-terminal GST; dsDNA, one strand shown. The method, boiled down: as §1

Experiment [18] addresses ETV6 (Homo sapiens, UniProt P41212 1-452). The conditions noted are these: protein: recombinant; tags: N-terminal GST; dsDNA, one strand shown. The method, boiled down: as §1

HSF1, sequence (Q00613 whole entry): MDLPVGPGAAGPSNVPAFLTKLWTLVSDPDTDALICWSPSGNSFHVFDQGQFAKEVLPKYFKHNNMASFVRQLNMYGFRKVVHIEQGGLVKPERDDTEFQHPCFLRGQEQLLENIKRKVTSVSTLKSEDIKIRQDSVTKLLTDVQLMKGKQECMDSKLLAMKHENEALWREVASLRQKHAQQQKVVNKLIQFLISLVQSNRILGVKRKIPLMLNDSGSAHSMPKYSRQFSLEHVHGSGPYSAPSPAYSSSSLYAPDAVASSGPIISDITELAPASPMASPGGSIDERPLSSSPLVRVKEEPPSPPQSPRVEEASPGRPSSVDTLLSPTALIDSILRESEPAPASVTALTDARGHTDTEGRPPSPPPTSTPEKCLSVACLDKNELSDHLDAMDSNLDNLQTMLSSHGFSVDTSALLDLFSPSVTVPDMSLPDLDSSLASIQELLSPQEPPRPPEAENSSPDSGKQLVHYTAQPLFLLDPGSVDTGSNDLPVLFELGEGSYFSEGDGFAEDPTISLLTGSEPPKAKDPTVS
ETV1, sequence (P50549 whole entry): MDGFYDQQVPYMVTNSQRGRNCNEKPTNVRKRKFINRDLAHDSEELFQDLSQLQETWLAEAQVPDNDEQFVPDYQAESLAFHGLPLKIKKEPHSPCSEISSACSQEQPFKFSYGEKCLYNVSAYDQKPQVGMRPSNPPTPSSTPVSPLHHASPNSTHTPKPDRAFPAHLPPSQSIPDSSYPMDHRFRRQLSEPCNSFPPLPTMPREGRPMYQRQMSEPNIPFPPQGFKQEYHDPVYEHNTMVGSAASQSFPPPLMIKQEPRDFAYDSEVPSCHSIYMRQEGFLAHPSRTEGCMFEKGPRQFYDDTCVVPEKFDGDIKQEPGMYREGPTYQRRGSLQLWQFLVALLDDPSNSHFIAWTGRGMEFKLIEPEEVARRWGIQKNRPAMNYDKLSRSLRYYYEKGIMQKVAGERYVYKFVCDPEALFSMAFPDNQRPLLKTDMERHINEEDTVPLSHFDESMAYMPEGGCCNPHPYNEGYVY
ELF4, sequence (Q99607 whole entry): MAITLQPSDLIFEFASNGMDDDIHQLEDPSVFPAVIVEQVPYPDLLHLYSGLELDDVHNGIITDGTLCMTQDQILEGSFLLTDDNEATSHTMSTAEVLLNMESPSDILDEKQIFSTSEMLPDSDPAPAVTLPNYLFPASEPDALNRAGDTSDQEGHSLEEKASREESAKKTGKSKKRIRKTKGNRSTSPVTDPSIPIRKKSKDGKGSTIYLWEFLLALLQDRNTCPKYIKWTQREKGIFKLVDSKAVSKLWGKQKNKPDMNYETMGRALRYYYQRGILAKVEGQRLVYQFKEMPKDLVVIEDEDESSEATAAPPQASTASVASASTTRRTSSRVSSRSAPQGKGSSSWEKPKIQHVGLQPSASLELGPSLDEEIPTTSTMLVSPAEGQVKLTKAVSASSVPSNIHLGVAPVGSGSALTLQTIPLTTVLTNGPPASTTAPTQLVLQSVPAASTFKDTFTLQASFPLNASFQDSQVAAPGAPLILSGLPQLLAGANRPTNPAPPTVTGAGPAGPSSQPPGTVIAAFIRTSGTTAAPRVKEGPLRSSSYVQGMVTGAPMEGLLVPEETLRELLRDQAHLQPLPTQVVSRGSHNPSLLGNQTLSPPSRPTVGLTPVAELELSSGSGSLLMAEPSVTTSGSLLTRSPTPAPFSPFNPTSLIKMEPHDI
CRX, sequence (O43186 whole entry): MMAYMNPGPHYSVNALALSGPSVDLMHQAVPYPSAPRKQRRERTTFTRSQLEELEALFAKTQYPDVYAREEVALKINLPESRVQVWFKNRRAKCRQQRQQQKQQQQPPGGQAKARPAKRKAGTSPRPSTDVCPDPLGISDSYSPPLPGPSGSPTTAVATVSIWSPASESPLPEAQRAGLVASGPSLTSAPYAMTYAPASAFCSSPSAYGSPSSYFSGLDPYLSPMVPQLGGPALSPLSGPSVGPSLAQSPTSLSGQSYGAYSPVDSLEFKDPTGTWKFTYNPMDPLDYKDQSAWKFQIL
ETV6, sequence (P41212 whole entry): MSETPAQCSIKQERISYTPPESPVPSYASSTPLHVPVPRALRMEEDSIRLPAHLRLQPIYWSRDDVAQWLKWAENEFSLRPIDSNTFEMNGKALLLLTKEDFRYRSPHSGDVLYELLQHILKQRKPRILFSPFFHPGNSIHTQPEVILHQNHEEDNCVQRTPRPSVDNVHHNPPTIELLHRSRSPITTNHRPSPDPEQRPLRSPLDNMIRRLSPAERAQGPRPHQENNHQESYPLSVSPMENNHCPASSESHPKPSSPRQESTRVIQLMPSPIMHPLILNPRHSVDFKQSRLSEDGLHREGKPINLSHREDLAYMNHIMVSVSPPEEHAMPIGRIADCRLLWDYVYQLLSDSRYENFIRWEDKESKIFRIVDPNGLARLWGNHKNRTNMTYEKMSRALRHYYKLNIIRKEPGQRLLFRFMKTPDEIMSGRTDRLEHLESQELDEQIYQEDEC
ETV5, sequence (P41161 whole entry): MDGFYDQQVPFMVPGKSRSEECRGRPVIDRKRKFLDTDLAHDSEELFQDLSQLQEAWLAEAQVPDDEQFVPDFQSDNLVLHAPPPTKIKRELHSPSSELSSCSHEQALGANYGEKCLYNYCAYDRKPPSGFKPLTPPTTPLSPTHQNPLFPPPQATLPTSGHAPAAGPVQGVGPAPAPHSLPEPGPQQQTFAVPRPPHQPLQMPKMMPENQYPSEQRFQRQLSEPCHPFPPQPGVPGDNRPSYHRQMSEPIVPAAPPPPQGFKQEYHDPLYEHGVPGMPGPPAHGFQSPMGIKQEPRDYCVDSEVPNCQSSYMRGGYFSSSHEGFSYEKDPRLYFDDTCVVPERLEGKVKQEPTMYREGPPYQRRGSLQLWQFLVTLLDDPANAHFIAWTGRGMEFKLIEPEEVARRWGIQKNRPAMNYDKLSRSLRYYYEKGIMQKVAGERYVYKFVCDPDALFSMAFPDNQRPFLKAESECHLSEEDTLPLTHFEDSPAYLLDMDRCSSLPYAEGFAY

In the case of AAAAGC, the binding signal was 1.21 fold enrichment (6-mer frequency, TF over GST control) in experiment [1]; 1.29 fold enrichment (6-mer frequency, TF over GST control) in experiment [2]; 1.3 fold enrichment (6-mer frequency, TF over GST control) in experiment [3]; 1.2 fold enrichment (6-mer frequency, TF over GST control) in experiment [4]; 1.17 fold enrichment (6-mer frequency, TF over GST control) in experiment [5]; 1.3 fold enrichment (6-mer frequency, TF over GST control) in experiment [6]. Further, the binding signal is 1.28 fold enrichment (6-mer frequency, TF over GST control) in experiment [7]; 1.22 fold enrichment (6-mer frequency, TF over GST control) in experiment [8]; 1.43 fold enrichment (6-mer frequency, TF over GST control) in experiment [9]; 1.19 fold enrichment (6-mer frequency, TF over GST control) in experiment [10]; 1.15 fold enrichment (6-mer frequency, TF over GST control) in experiment [11]; 1.23 fold enrichment (6-mer frequency, TF over GST control) in experiment [12]. Further, the binding signal in [13] was 1.15 fold enrichment (6-mer frequency, TF over GST control); in experiment [14], 1.07 fold enrichment (6-mer frequency, TF over GST control); in experiment [15], 1.35 fold enrichment (6-mer frequency, TF over GST control); in experiment [16], 1.26 fold enrichment (6-mer frequency, TF over GST control); in experiment [17], 1.22 fold enrichment (6-mer frequency, TF over GST control); in experiment [18], 1.26 fold enrichment (6-mer frequency, TF over GST control).

The values above are taken from publication PMC7862700, “An all-to-all approach to the identification of sequence-specific readers for epigenetic DNA modifications on cytosine”.
